# Data from article PMC4336329 (PLoS ONE, 2015).
# About 14,000 (4.5%) of roughly 310,000 compounds showed an effect of 50% or more. The effect is printed as a negative number. This is one part of a sample in which strong results are shown more often than they occur.
# Target: human ether-à-go-go-related gene (hERG) potassium channel (human, UniProt Q12809)
# Assay: primary screen, population patch clamp on CHO cells stably expressing hERG; higher = less effect of the substance
# 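Further: peak tail current of the secondary pulse compared with the same well before compound.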
# human ether-à-go-go-related gene (hERG) potassium channel, sequence (Q12809 whole entry, looked up): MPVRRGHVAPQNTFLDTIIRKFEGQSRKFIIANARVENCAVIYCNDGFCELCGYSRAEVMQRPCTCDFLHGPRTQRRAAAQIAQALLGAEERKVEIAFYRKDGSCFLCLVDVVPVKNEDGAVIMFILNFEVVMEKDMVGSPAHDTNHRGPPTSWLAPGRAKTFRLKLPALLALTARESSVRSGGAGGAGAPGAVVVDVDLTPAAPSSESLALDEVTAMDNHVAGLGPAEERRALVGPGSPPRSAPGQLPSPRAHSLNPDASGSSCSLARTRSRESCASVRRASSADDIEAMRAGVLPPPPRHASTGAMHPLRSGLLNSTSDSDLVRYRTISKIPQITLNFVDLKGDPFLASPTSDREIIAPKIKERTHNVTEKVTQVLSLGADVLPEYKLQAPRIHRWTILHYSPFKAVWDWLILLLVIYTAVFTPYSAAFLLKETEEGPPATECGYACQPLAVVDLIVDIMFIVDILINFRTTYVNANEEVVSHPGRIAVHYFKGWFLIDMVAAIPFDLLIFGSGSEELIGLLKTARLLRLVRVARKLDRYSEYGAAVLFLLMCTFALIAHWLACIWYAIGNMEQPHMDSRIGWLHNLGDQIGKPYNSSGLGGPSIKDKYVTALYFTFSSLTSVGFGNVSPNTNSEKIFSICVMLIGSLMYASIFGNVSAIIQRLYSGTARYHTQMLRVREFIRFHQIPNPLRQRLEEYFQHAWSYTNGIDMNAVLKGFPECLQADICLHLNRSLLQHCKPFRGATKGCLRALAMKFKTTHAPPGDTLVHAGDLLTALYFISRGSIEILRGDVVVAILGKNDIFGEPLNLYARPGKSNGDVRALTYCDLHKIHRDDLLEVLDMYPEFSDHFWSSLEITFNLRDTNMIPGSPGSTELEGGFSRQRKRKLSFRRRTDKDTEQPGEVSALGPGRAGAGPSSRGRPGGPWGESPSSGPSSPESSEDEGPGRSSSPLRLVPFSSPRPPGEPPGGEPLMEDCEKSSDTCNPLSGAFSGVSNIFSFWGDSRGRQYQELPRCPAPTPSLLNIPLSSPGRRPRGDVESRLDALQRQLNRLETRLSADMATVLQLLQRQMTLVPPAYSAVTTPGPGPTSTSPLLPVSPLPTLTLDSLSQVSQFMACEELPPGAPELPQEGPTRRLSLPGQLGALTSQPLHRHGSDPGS
row,Structure (SMILES),"hERG current change (%, negative = inhibition) at 10uM"
1,O=C(Nc1ccc2c(c1)CCC2)c1cccc(S(=O)(=O)N2CCN(c3ccc(F)cc3)CC2)c1,-3.29%
2,CCN(CC)C(=O)CSc1nnc(-c2ccccc2)n1-c1ccccc1,17.8%
3,CCN(C(=O)COC(=O)c1ccco1)c1c(N)n(Cc2ccccc2)c(=O)[nH]c1=O,-0.805%
4,CC1=Nc2ccccc2N=C(NC(=O)/C=C/C(=O)O)C1c1ccccc1 (stereo not shown),2.53%
5,Cc1ccsc1CN(C(=O)c1ccc([N+](=O)[O-])cc1)C1CCS(=O)(=O)C1 (stereo not shown),-60.8%
6,O=C(CNC(=O)c1ccccc1)NCCc1ccc(O)c(O)c1,1.15%
7,COc1ccc2c(c1OC)C(=O)O[C@@H]2[C@H]1c2c(cc3c(c2OC)OCO3)CCN1C,-2.49%
8,Cc1cc(C)n(-c2ccc(C(=O)OCC(=O)Nc3ccc([N+](=O)[O-])cc3)cc2)n1,-10.6%
9,CC(C)C(NC(=O)c1ccco1)C(=O)NCC(c1ccco1)N1CCCCC1 (stereo not shown),20%
10,COc1cc2ncc(C(=O)c3ccccc3)c(N3CCN(Cc4ccccc4)CC3)c2cc1OC,-12.9%
11,COc1ccccc1C(=O)N(CCN(C)C)c1nc2cc(C)cc(C)c2s1.Cl,-82%
12,COCCn1c(SCc2cc(=O)n3cc(C)ccc3n2)nc2ccccc2c1=O,13.7%
13,COc1ccc(-n2c3c(cc(C#N)c2=O)C(=O)CCC3)cc1,29.1%
14,CCOC(=O)N1CCN(S(=O)(=O)c2ccc(C)cc2)C1c1ccc(OC)cc1 (stereo not shown),-11.9%
15,COc1ccc(CCN2C(=O)N[C@@H](CCC(=O)O)C2=O)cc1,19%
16,CCCn1c(NCc2ccc(C)o2)nc2ccccc21,-24.1%
17,CC(=O)N1CCN(CC(O)COc2ccc(Br)cc2)CC1.O=C(O)C(=O)O (stereo not shown),-10.7%
18,CN1CCN(C(=O)c2ccccc2NC(=O)c2ccc(C(C)(C)C)cc2)CC1,-9.21%
19,O=S(=O)(Cc1ccccc1)NCC1CCCN(Cc2cccc3nonc23)C1 (stereo not shown),-12.2%
20,Clc1ccc2c(N3CCCC3)ccnc2c1,-65.2%

row,Structure (SMILES),"hERG current change (%, negative = inhibition) at 10uM"
1,COc1ccc(CCNCc2ccc(OC)c(OC)c2OC)cc1,-37.6%
2,COc1ccc(CCNC(=O)COc2ccc(N(C)S(=O)(=O)c3ccc(C)cc3)cc2)cc1,6.95%
3,COCCOC(=O)/C(C#N)=C/c1cn(Cc2ccccc2)nc1-c1cccnc1,-67.1%
4,CCOC(=O)N1CCN(C(=O)COc2cccc3c2CCN(Cc2ccccc2F)C3=O)CC1,-31.4%
5,CCc1ccc(CN(C)C(=O)C2CCC(=O)N(Cc3ccccn3)C2)cc1 (stereo not shown),-1.48%
6,CSc1ccc(NC(=O)NCCCN2CCC(Cc3ccccc3)CC2)cc1,-75.9%
7,CN1c2ccccc2-c2nc3ccccc3n2C1c1ccco1 (stereo not shown),-15.3%
8,Cc1cc(C)n(/N=C/c2ccccc2)c(=O)c1C#N,17%
9,O=C(Cc1ccc(Cl)cc1)NCCc1c[nH]c2ccccc12,-19.8%
10,O=C(c1ccccc1F)N1CCN(c2ccccc2F)CC1,-2.08%
11,CCC(=O)N1CCc2cc(S(=O)(=O)CCC(=O)N3CCN(c4ccccc4)CC3)ccc21,3.15%
12,Cc1ccc(NC(=O)CSc2nc(=O)n(CCCN3CCOCC3)c3c2CCCC3)c(C)c1,-36.7%
13,O=C(CSc1oc(-c2cccs2)nc1S(=O)(=O)c1ccccc1)NC1CCCCC1,17.7%
14,O=C(O)C(=O)O.c1ccc(-c2ccccc2OCCOCCN2CCOCC2)cc1,6.15%
15,Cc1ccc(NC(=O)[C@@H]2CCCN2S(=O)(=O)c2ccccc2C(F)(F)F)cc1S(=O)(=O)N1CCOCC1,-21.4%
16,CCC(=O)N1CCN(c2ccnc3cc(Cl)ccc23)CC1,-63.6%
17,Cc1cc(N2CCN(C)CC2)nc(-c2ccccc2O)n1,-41.9%
18,O=C(COC(=O)CC1SC(N2CCCC2)=NC1=O)Nc1c(F)c(F)c(F)c(F)c1F (stereo not shown),-12.6%
19,Cc1ccc(S(=O)(=O)Oc2cccc(/C=N/n3cnnc3)c2)cc1,-49%
20,COc1ccc(C(=O)N2CCN(c3ccc([N+](=O)[O-])c(-n4nc(C)cc4C)c3)CC2)cc1,-78.2%
